Data as given in PubChem BioAssay (EPA / NIEHS).
Activity calls are given as the source filed them. How the source made its calls: active means hit-call score of the fitted dose curve at least 0.9, where 1 is the maximum; inactive means score below 0.9.

What was measured:
[1] = APR_HepG2_CellLoss_72hr: Apredica 72-hour HepG2 Assay for Cell Loss (AID 2282915); conditions: high-content imaging
Procedure, shortened: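 HepG2 cells were exposed for 72 hr to compounds at 0.39–200 uM (ten concentrations, duplicate) in 0.5% v/v final DMSO. Nuclei were stained with Hoechst 33342 after 3.7% formaldehyde fixation, imaged at 20x, and counted; fits bidirectional versus DMSO.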

[2] = APR_HepG2_P-H2AX_72hr: Apredica 72-hour HepG2 Assay for H2AX Phosphorylation (AID 2282916); conditions: imaging, actives raise or lower the signal;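 further: phospho-histone H2A.x immunostain intensity per cell marking DNA damage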
Procedure, shortened: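 HepG2; cpd 0.39–200 uM ×10 conc, duplicates; 0.5% DMSO; 72 hr. Fix 3.7% formaldehyde 30 min RT, 0.5% Triton X-100 10 min. Anti-phospho-H2A.x 1:200 + Hoechst 2 ug/mL, 60 min RT; ArrayScan imaging.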

[3] = APR_HepG2_MitoMembPot_72hr: Apredica 72-hour HepG2 Assay for Mitochondrial Membrane Potential (AID 2282917); conditions: imaging, actives raise or lower the signal
Procedure, shortened: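 HepG2 cells exposed 72 h to compounds at 0.39–200 uM (0.5% v/v DMSO, duplicates); MitoTracker Red CMXRos 250 nM loaded 30 min before 3.7% formaldehyde fixation, imaged by HCS fluorescence. Bidirectional fit versus DMSO.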

[4] = APR_HepG2_MitoticArrest_72hr: Apredica 72-hour HepG2 Assay for Mitotic Arrest (AID 2282918); conditions: high-content imaging, actives raise or lower the signal
Procedure, shortened: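 HepG2 cells treated 72 h at 0.39–200 uM, 0.5% DMSO final; formaldehyde-fixed, stained with Hoechst 33342 and phospho-histone H3 antibody, imaged by high-content fluorescence; bidirectional fit versus DMSO.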

[5] = APR_HepG2_MicrotubuleCSK_72hr: Apredica 72-hour HepG2 Assay for Microtubule CSK Stabilty (AID 2282919); conditions: HepG2 microtubule cytoskeleton, high-content imaging, actives raise or lower the signal
Procedure, shortened: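 HepG2 human liver cells were dosed for 72 h at ten concentrations from 0.39 to 200 uM in duplicate (0.5% v/v DMSO final). Fixed, permeabilized cells were immunostained for alpha-tubulin (Cy5) with a Hoechst counterstain and imaged at 20x.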

[6] = APR_HepG2_P-H2AX_24hr: Apredica 24-hour HepG2 Assay for H2AX Phosphorylation (AID 2282920); conditions: high-content imaging, actives raise or lower the signal
Procedure, shortened: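 HepG2 cells dosed 24 h at 0.39–200 uM (10 points, duplicate, 0.5% DMSO final). Formaldehyde-fixed and permeabilized, then immunostained for phospho-H2A.x with Hoechst. Fluorescence quantified by high-content imaging, fitted bidirectionally versus DMSO.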

[7] = APR_HepG2_StressKinase_72hr: Apredica 72-hour HepG2 Assay for Stress Kinase (AID 2282921); conditions: HepG2 stress kinase (phospho-c-Jun) imaging, actives raise or lower the signal
Procedure, shortened: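 Dose 0.39–200 uM (10 pts, duplicate), 0.5% DMSO; 72 h; fix 3.7% formaldehyde 30 min RT; Triton permeabilize; anti-phospho-c-Jun/Cy3 + Hoechst 60 min RT; image 20x; fit gain/loss vs DMSO.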

[8] = APR_HepG2_StressKinase_24hr: Apredica 24-hour HepG2 Assay for Stress Kinase (AID 2282922); conditions: HepG2 stress kinase (phospho-c-Jun) imaging, actives raise or lower the signal
Procedure, shortened: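 HepG2 cells exposed 24 hr to compound at 0.39–200 uM (10 concentrations, duplicate), 0.5% v/v DMSO final. Fixed in 3.7% formaldehyde, permeabilized with Triton X-100, immunolabeled for phospho-c-Jun with Hoechst 33342; HCS fluorescence imaging, bidirectional fit versus DMSO.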

[9] = APR_HepG2_p53Act_72hr: Apredica 72-hour HepG2 Assay for p53 Activation (AID 2282923); conditions: high-content imaging, actives raise or lower the signal;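 further: average cellular p53 protein immunofluorescence intensity in HepG2 cells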
Procedure, shortened: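 10-pt conc. 0.39–200 uM, duplicate, 0.5% DMSO; 72 hr exposure; 3.7% formaldehyde fix, 0.5% Triton perm; sheep anti-p53/Cy5 + Hoechst; ArrayScan 20x, 6 images/well; gain/loss fit vs DMSO.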

[10] = APR_HepG2_MitoMass_72hr: Apredica 72-hour HepG2 Assay for Mitochondrial Mass (AID 2282924); conditions: high-content imaging, actives raise or lower the signal;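 further: MitoTracker Red CMXRos stain intensity per cell imaged as mitochondrial mass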
Procedure, shortened: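 HepG2 cells were exposed for 72 hr to compounds at 0.39–200 uM (ten concentrations, duplicate, 0.5% v/v DMSO final). Live cells were stained with 250 nM MitoTracker Red CMXRos for 30 min, then fixed in 3.7% formaldehyde and imaged by HCS fluorescence.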

[11] = APR_HepG2_NuclearSize_72hr: Apredica 72-hour HepG2 Assay for Nuclear Size (AID 2282925); conditions: high-content imaging, actives raise or lower the signal
Procedure, shortened: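 HepG2 cells were exposed to compounds at ten concentrations from 0.39 to 200 uM (duplicate, 0.5% DMSO final) for 72 hr. After fixation in 3.7% formaldehyde, nuclei were stained with Hoechst 33342 (2 ug/mL) and imaged at 20x.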

[12] = ATG_CMV_CIS: Attagene CIS-FACTORIAL HepG2 Assay for human CMV (Internal Marker) (AID 2282928); conditions: HepG2 CMV promoter reporter, transcription factor profiling; actives raise or lower the signal;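 further: endpoint acts as a background internal control marker rather than a target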
Procedure, shortened: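 HepG2 cells transiently transfected with multiple cis-regulated reporter units; 24 h compound exposure. Reporter mRNA quantified by RT-PCR, 6-FAM primer-extension labeling, HpaI digestion and capillary electrophoresis; bidirectional fitting against DMSO baseline.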

[13] = ATG_DR4_LXR_CIS: Attagene CIS-FACTORIAL HepG2 Assay for human Liver X Receptor (LXR), DR4 submotif (AID 2282929); conditions: HepG2 Attagene DR4 cis-reporter, mRNA transcription; actives raise or lower the signal
Procedure, shortened: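 Endogenous factor activity at a DR4 cis-element is read as reporter mRNA in transiently transfected HepG2 cells. Exposure lasts 24 h; transcripts are amplified, fluorescently labelled and sized by capillary electrophoresis, with DMSO as baseline.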

[14] = biological target: Aryl hydrocarbon receptor (Homo sapiens) (UniProt P35869); assay: ATG_Ahr_CIS: Attagene CIS-FACTORIAL HepG2 Assay for human Aryl Hydrocarbon Receptor (Ahr) (AID 2282930); conditions: HepG2 AhR cis-factorial reporter transcription; actives raise or lower the signal
Aryl hydrocarbon receptor (Homo sapiens), sequence (P35869 whole entry, looked up): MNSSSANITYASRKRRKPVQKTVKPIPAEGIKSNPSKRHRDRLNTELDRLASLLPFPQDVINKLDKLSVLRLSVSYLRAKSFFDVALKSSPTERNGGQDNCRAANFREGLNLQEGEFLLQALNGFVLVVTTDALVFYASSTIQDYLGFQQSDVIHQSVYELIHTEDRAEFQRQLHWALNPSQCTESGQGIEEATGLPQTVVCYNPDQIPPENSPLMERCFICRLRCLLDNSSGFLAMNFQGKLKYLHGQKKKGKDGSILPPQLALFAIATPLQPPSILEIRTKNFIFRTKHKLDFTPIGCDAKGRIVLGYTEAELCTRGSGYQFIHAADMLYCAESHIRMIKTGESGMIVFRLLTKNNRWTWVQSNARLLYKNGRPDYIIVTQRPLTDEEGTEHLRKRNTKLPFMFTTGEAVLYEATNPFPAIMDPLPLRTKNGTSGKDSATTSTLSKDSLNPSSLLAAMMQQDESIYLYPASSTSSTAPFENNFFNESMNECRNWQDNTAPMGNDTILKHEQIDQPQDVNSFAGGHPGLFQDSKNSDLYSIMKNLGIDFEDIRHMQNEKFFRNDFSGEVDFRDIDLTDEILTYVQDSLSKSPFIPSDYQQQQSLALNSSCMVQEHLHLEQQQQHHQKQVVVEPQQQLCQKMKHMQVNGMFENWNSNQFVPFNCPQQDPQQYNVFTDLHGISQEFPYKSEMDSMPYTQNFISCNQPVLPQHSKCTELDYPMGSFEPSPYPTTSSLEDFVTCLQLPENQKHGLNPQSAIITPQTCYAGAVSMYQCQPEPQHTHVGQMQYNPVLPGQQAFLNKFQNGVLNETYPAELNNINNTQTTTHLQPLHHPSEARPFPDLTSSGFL
Procedure, shortened: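 Values derive from bidirectional fitting against DMSO negative control. Underlying signal: cis-element reporter mRNA in transiently transfected HepG2, harvested 24 h post-dose and measured by RT-PCR plus capillary electrophoresis.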

[15] = ATG_AP_1_CIS: Attagene CIS-FACTORIAL HepG2 Assay for human Activator Protein 1 (AP-1) (AID 2282931); conditions: HepG2 Attagene cis-factorial AP-1 reporter mRNA; actives raise or lower the signal
Procedure, shortened: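 Fluorescence of labelled PCR fragments separated by capillary electrophoresis gives reporter mRNA levels. HepG2 with transfected cis-regulated reporter units, 24 h exposure; DMSO serves as baseline for bidirectional curve fits.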

[16] = ATG_AP_2_CIS: Attagene CIS-FACTORIAL HepG2 Assay for human Activator Protein 2 (AP-2) (AID 2282932); conditions: HepG2 AP-2 cis-reporter, Attagene transcription factor profiling; actives raise or lower the signal
Procedure, shortened: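 Bidirectional curve fitting against DMSO was applied to reporter mRNA signals from HepG2 cells 24 h after dosing. Cis-promoter reporter units, transiently transfected, were read by RT-PCR plus capillary electrophoresis.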

[17] = ATG_BRE_CIS: Attagene CIS-FACTORIAL HepG2 Assay for human Bone Morphogenetic Protein (BMP) Response Element (BRE) (AID 2282933); conditions: HepG2 BMP response element reporter, Attagene transcription factor profiling; actives raise or lower the signal
Procedure, shortened: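 After a 24 h chemical treatment, transiently transfected HepG2 cells were lysed for RNA; reporter transcripts were quantified by fluorescent RT-PCR and capillary electrophoresis, normalised to DMSO.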

[18] = ATG_CRE_CIS: Attagene CIS-FACTORIAL HepG2 Assay for human cAMP Responsive Element (CRE) binding protein 3 (AID 2282926); conditions: HepG2 CRE cis-reporter, Attagene multiplexed mRNA; actives raise or lower the signal
Procedure, shortened: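 HepG2 cells transiently transfected with cis-element-driven multiple reporter transcription units; CRE reporter mRNA measured 24 h after dosing by RT-PCR, 6-FAM labelling, HpaI digestion and capillary electrophoresis. Bidirectional fit versus DMSO baseline.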

[19] = biological target: Retinoic acid receptor alpha (Homo sapiens) (UniProt P10276); assay: ATG_DR5_RAR_CIS: Attagene CIS-FACTORIAL HepG2 Assay for human Retinoic Acid Receptor Alpha (RARE), DR5 submotif (AID 2282934); conditions: HepG2 Attagene cis-factorial RARE DR5 reporter, mRNA; actives raise or lower the signal
Retinoic acid receptor alpha (Homo sapiens), sequence (P10276 whole entry, looked up): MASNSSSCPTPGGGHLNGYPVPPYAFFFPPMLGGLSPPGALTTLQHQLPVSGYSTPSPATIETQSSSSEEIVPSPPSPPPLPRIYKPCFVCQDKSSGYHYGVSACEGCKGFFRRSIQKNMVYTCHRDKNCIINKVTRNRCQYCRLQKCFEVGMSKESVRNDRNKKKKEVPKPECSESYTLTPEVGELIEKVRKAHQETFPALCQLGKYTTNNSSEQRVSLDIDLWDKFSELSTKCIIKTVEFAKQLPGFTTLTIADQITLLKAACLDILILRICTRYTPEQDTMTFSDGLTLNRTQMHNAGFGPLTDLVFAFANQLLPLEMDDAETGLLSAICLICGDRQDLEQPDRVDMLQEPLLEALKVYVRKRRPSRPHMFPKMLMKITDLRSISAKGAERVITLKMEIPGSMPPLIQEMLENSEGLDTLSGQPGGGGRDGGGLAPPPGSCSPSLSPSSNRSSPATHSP
Procedure, shortened: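 Endpoint fitted in both directions relative to DMSO as negative control. It reflects DR5 cis-element reporter mRNA induction in transiently transfected HepG2 cells, measured 24 h after dosing through RT-PCR and fluorescent capillary electrophoresis.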

[20] = biological target: CCAAT/enhancer-binding protein beta (Homo sapiens) (UniProt P17676); assay: ATG_C_EBP_CIS: Attagene CIS-FACTORIAL HepG2 Assay for human CCAAT/Enhancer Binding Protein (C/EBP) beta (AID 2282927); conditions: HepG2 Attagene cis-factorial transcription factor reporter; actives raise or lower the signal
CCAAT/enhancer-binding protein beta (Homo sapiens), sequence (P17676 whole entry, looked up): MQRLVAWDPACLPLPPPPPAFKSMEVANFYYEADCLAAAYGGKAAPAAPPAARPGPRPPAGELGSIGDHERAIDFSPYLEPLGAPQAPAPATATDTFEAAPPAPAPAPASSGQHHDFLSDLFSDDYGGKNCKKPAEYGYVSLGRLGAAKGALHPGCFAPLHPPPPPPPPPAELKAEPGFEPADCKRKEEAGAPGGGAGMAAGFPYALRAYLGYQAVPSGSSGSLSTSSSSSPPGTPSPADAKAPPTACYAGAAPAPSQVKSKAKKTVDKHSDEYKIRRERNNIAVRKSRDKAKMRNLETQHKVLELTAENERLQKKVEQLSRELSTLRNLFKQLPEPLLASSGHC
Procedure, shortened: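 Following a 24 h incubation with test chemical, transfected HepG2 cells yielded RNA whose reporter transcripts were quantified by RT-PCR and fluorescent capillary electrophoresis, with DMSO serving as baseline for bidirectional fitting.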

Measured: AC50

Cc1ccccc1Cl
not listed: [18] | [19] | [20]
inactive: all other assays above

CNCc1cc(F)ccc1Oc1ccc(Cl)c(Cl)c1
active: [1] 56.9 µM | [2] 59.5 µM | [4] 32.6 µM | [6] 74.4 µM | [9] 63 µM | [10] 178 µM | [11] 103 µM
not listed: [16] | [20]
inactive: all other assays above

O=c1c(O)c(-c2ccc(O)c(O)c2)oc2cc(O)cc(O)c12
active: [1] 22.6 µM | [2] 68.1 µM | [6] 48.6 µM | [10] 7.83 µM | [12] 26.5 µM | [14] 5.8 µM | [15] 100 µM
not listed: [20]
inactive: all other assays above

COc1cc(S(=O)(=O)O)c(C)cc1N=Nc1c(O)ccc2cc(S(=O)(=O)O)ccc12
not listed: [16] | [19] | [20]
inactive: all other assays above

Nc1ccc2c(c1)C(=O)c1ccccc1C2=O
active: [1] 11.5 µM | [2] 16.2 µM | [4] 10.2 µM | [6] 21.2 µM | [9] 19.3 µM
not listed: [16]
inactive: all other assays above

C=CCc1ccc(O)c(OC)c1
active: [3] 68.6 µM | [12] 80.2 µM
not listed: [18]
inactive: all other assays above

CN1CCCC1=O
not listed: [16] | [18] | [20]
inactive: all other assays above

CC(C)c1ccc(C(=O)N=C(N)N)cc1S(C)(=O)=O
not listed: [10]
inactive: all other assays above

Nc1nc(N)c2nc(CNc3ccc(C(=O)N[C@@H](CCC(=O)O)C(=O)O)cc3)cnc2n1
active: [12] 0.00818 µM | [15] 0.00864 µM
not listed: [10]
inactive: all other assays above

Oc1ccc2c(c1)OC[C@@H](N1CCC(O)(c3ccc(F)cc3)CC1)[C@H]2O
active: [14] 50 µM | [17] 62.1 µM
not listed: [16] | [18]
inactive: all other assays above

CCCCOC(=O)CCCCCCCCC(=O)OCCCC
active: [13] 144 µM
inactive: all other assays above

CCCCCCCCCCCC(=O)OC
not listed: [16] | [18] | [19]
inactive: all other assays above

C1CCC(SSC2CCCCC2)CC1
active: [1] 97.4 µM | [6] 113 µM | [7] 108 µM | [9] 148 µM | [12] 65.6 µM | [14] 66.3 µM | [15] 125 µM
not listed: [18] | [20]
inactive: all other assays above

CC(=O)Oc1ccccc1C(=O)O
active: [15] 61.1 µM
not listed: [18]
inactive: all other assays above
